Records with an inconclusive call do not appear. Entries that show only a call come without a potency. A number with no mark means an inactive call. The source made the active and inactive calls. Calls follow the shape of the dose curve; as a rule, active = well fitted curve in the direction sought with a large enough effect; inconclusive = small, poorly fitted or top-dose-only effect, or another doubt; inactive = no such curve, though single readings can be large; an effect the other way counts as inactive or inconclusive.
Assays:
HaCat = assay: Cytotoxic Profiling of Annotated Libraries Using Quantitative High-Throughput Screening (AID 1296008); details: Five cell lines viability, CellTiter-Glo ATP luminescence, 48-72 h; max response: hits give low values; also: nearly all actives have a fitted effect of over 60% in size
Procedure, shortened: (§1)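 Cytotoxicity was measured as CellTiter-Glo ATP luminescence, read after 10 min at room temperature. Compound treatment of the cells lasted 48 or 72 hr at 37 degrees Celsius in a qHTS format.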

KB-3-1 = assay: as above; details: Five cell lines viability, CellTiter-Glo ATP luminescence, 48-72 h; max response: hits give low values
Procedure, shortened: as §1

C33A = assay: Primary qHTS to identify gynecologic anti-cancer compounds using libraries of approved drugs and bioactive compounds (AID 1345084); details: Gynecologic cancer cell panel viability, ATPlite luminescence, 48 h; series mostly up to 57.5 µM; also: nearly all actives have a fitted effect of over 55% in size
Procedure, shortened: (§2)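 Cells, 1,000 per well, plated 16 h, then exposed 48 h at 37 C to compounds. Viability by ATPlite luminescence after 15 min at room temperature.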

CAOV3 = assay: as above; details: Gynecologic cancer cell panel viability, ATPlite luminescence, 48 h; series mostly up to 57.5 µM
Procedure, shortened: as §2

CASKI = assay: as above; details: Gynecologic cancer cell panel viability, ATPlite luminescence, 48 h; series mostly up to 57.5 µM
Procedure, shortened: as §2

Es-2 = assay: as above; details: Gynecologic cancer cell panel viability, ATPlite luminescence, 48 h; series mostly up to 57.5 µM
Procedure, shortened: as §2

Hek293T = assay: as above; details: Gynecologic cancer cell panel viability, ATPlite luminescence, 48 h, control line for the selectivity index; series mostly up to 57.5 µM
Procedure, shortened: as §2

JEG-3 = assay: as above; details: Gynecologic cancer cell panel viability, ATPlite luminescence, 48 h; series mostly up to 57.5 µM
Procedure, shortened: as §2

OV90 = assay: as above; details: Gynecologic cancer cell panel viability, ATPlite luminescence, 48 h; series mostly up to 57.5 µM
Procedure, shortened: as §2

HeLa = assay: as above; details: Gynecologic cancer cell panel viability, ATPlite luminescence, 48 h; series mostly up to 57.5 µM
Procedure, shortened: as §2
Potency is read from the fitted curve at half-maximal effect.

`CCCCNc1ccc(-c2ccc(CN3CCOCC3)cn2)c(NC2CCC(O)CC2)c1` (stereo not given) was tested, and the max response (HaCat) was -2.49%, the max response (KB-3-1) was -18.8% and the Potency (C33A) was “inactive”. The Potency (CAOV3) was 1.78 µM (active), the Potency (CASKI) was “inactive” and the Potency (Es-2) was “inactive”. For the same compound, the Potency (Hek293T) was “inactive”, the Potency (JEG-3) was “inactive” and the Potency (OV90) was “inactive”.

In the case of `Nc1ccc(/C=C/C(=O)NCc2cc3cc(-c4ccc(C(=O)N5CCC(F)(F)CC5)cc4)cc(-c4ccc(F)cc4)c3o2)cn1`, the Potency (HaCat) is reported as 5.17 µM (active), the Potency (KB-3-1) is reported as 0.92 µM (active) and the Potency (C33A) is reported as 7.08 µM (active). The Potency (HeLa) was 4.47 µM (active), the Potency (Hek293T) was 3.98 µM (active) and the Potency (JEG-3) was 1.58 µM (active). For the same compound, the Potency (OV90) was 3.55 µM (active).

In the case of `COc1ncc(Nc2ncc([C@@H](C)N3CCN(S(C)(=O)=O)CC3)cc2-c2nc(C)nc(N)n2)cc1F`, the Potency (HaCat) is reported as 0.058 µM (active), the Potency (KB-3-1) is reported as 9.2 µM (active) and the Potency (CAOV3) is reported as “inactive”. For the same compound, the Potency (CASKI) was 0.398 µM (active), the Potency (Es-2) was “inactive” and the Potency (HeLa) was “inactive”. The Potency (Hek293T) was 1.26 µM (active) and the Potency (OV90) was “inactive”.

For `C=C(C)C(=O)OC1C(OC(C)=O)/C(C=O)=C\CC/C(CO)=C/C2OC(=O)C(=C)C21` (stereo not given), the max response (HaCat) was -6.21%, the max response (KB-3-1) was -25.3% and the Potency (C33A) was “inactive”. The Potency (CASKI) was “inactive”, the Potency (HeLa) was “inactive” and the Potency (JEG-3) was “inactive”. The Potency (OV90) was “inactive”.

`Cc1ccc(C(=O)Nc2noc3ccccc23)cc1` was tested, and the max response (HaCat) was -29.9%, the outcome (KB-3-1) was “inactive” and the Potency (CAOV3) was 15.8 µM (active). The Potency (CASKI) was 22.4 µM (active), the Potency (Es-2) was 15.8 µM (active) and the Potency (HeLa) was 22.4 µM (active). The Potency (Hek293T) was 15.8 µM (active) and the Potency (OV90) was 11.2 µM (active).

For `CC(=O)O[C@@](C)(C(=O)/C=C/C(C)(C)O)[C@H]1[C@H](O)C[C@@]2(C)[C@@H]3CC=C4[C@@H](C=C(O)C(=O)C4(C)C)[C@]3(C)C(=O)C[C@]12C`, the Potency (HaCat) was 1.42 µM (active), the Potency (KB-3-1) was 1 µM (active) and the Potency (C33A) was “inactive”. The Potency (CAOV3) was 0.282 µM (active), the Potency (CASKI) was 4.47 µM (active) and the Potency (HeLa) was 2.51 µM (active). The Potency (JEG-3) was “inactive” and the Potency (OV90) was 4.47 µM (active).

In the case of `CC[C@]1(O)CC2CN(CCc3c([nH]c4ccccc34)[C@@](C(=O)OC)(c3cc4c(cc3OC)N(C=O)[C@H]3[C@@](O)(C(=O)OC)[C@H](OC(C)=O)[C@]5(CC)C=CCN6CC[C@]43[C@@H]65)C2)C1` (stereo not given in full), the max response (HaCat) is reported as 3.94%, the Potency (KB-3-1) is reported as 0.0081 µM (active) and the Potency (CAOV3) is reported as “inactive”. For the same compound, the Potency (CASKI) was 0.0891 µM (active), the Potency (Es-2) was 0.447 µM (active) and the Potency (HeLa) was 0.282 µM (active). The Potency (OV90) was 1.78 µM (active).

With `C=C1C(=O)OC2/C=C(\CO)CC/C=C(\C=O)CC(OC(=O)CC(C)C)C12` (stereo not given) the max response (HaCat) was -10.5%, the max response (KB-3-1) was -5.58% and the Potency (C33A) was “inactive”. For the same compound, the Potency (CASKI) was “inactive”, the Potency (HeLa) was “inactive” and the Potency (Hek293T) was “inactive”. The Potency (JEG-3) was “inactive” and the Potency (OV90) was “inactive”.

`CN(C)C/C=C/C(=O)Nc1cc2c(Nc3ccc(F)c(Cl)c3)ncnc2cc1OC1CCOC1` (stereo not given) was tested, and the Potency (HaCat) was 0.517 µM (active), the Potency (KB-3-1) was 5.17 µM (active) and the Potency (C33A) was 20 µM (active). For the same compound, the Potency (CAOV3) was 10 µM (active) and the Potency (JEG-3) was “inactive”.

For `FC(F)(F)c1cc(-c2ncn(/C=C\c3nnco3)n2)cc(C(F)(F)F)c1`, the max response (HaCat) was -20%, the max response (KB-3-1) was -19.3% and the Potency (C33A) was “inactive”. The Potency (CAOV3) was “inactive”, the Potency (CASKI) was “inactive” and the Potency (Es-2) was 3.16 µM (active). For the same compound, the Potency (HeLa) was “inactive” and the Potency (OV90) was “inactive”.

In the case of `Cc1nc(NC(=O)N2CCCC2C(N)=O)sc1-c1csc(C(C)(C)C)n1` (stereo not given), the Potency (HaCat) is reported as 5.17 µM (active), the outcome (KB-3-1) is reported as “inactive” and the Potency (C33A) is reported as “inactive”. For the same compound, the Potency (CAOV3) was “inactive”, the Potency (Es-2) was “inactive” and the Potency (Hek293T) was “inactive”. For the same compound, the Potency (JEG-3) was “inactive” and the Potency (OV90) was “inactive”.

With `COC(=O)Cc1cc2c(c([N+](=O)[O-])c1)N(C(=O)CC[C@H](N)C(=O)O)CC2` the max response (HaCat) was -29.1%, the max response (KB-3-1) was 7.29% and the Potency (C33A) was “inactive”. The Potency (CAOV3) was “inactive”, the Potency (Es-2) was “inactive” and the Potency (HeLa) was “inactive”. For the same compound, the Potency (Hek293T) was “inactive”, the Potency (JEG-3) was “inactive” and the Potency (OV90) was “inactive”.

In the case of `Cc1cc(C(=O)N2Cc3cnn(C)c3Nc3ccccc32)ccc1CNC(=O)N1CCC[C@H]1C(=S)N1CCCN(C)CC1`, the max response (HaCat) is reported as -21.4%, the max response (KB-3-1) is reported as 2.82% and the Potency (C33A) is reported as “inactive”. For the same compound, the Potency (CAOV3) was “inactive”, the Potency (Es-2) was “inactive” and the Potency (HeLa) was “inactive”. The Potency (Hek293T) was “inactive”, the Potency (JEG-3) was “inactive” and the Potency (OV90) was “inactive”.

`COc1cc2nc(N3CCCC3)nc(NCCCCCN3CCCC3)c2cc1OC` was tested, and the Potency (HaCat) was 18.4 µM (active), the Potency (KB-3-1) was 16.4 µM (active) and the Potency (C33A) was 15.8 µM (active). For the same compound, the Potency (HeLa) was 25.1 µM (active), the Potency (Hek293T) was 15.8 µM (active) and the Potency (OV90) was 25.1 µM (active).

With `CC1(C)C2CC(OC3OC(COC4OCC(O)(CO)C4O)C(O)C(O)C3O)C1(C)CC2O` (stereo not given) the max response (HaCat) was -6.58%, the outcome (KB-3-1) was “inactive” and the Potency (CAOV3) was “inactive”. The Potency (CASKI) was “inactive” and the Potency (OV90) was “inactive”.

In the case of `Cc1cc2c(F)c(Oc3ncnn4cc(OCC(C)O)c(C)c34)ccc2[nH]1` (stereo not given), the max response (HaCat) is reported as -0.656%, the max response (KB-3-1) is reported as -12.6% and the Potency (C33A) is reported as “inactive”. For the same compound, the Potency (CAOV3) was “inactive”, the Potency (CASKI) was “inactive” and the Potency (Es-2) was “inactive”. The Potency (OV90) was “inactive”.

`CC(C)CCC(=O)CC1c2ccccc2C(=O)N1c1ccc2ccc(Cl)nc2n1` (stereo not given) was tested, and the max response (HaCat) was 3.26%, the max response (KB-3-1) was 2.42% and the Potency (C33A) was “inactive”. For the same compound, the Potency (CAOV3) was “inactive”, the Potency (CASKI) was “inactive” and the Potency (Es-2) was “inactive”. For the same compound, the Potency (Hek293T) was “inactive” and the Potency (OV90) was “inactive”.

For `COc1ccc(C(=O)C2CCN(CC(=O)N(Cc3nc4c(c(=O)[nH]3)COCC4)CC3CC3)CC2)cc1`, the max response (HaCat) was -5.45%, the max response (KB-3-1) was 9.05% and the Potency (C33A) was “inactive”. The Potency (CASKI) was “inactive”, the Potency (Es-2) was “inactive” and the Potency (HeLa) was “inactive”. The Potency (Hek293T) was “inactive”, the Potency (JEG-3) was “inactive” and the Potency (OV90) was “inactive”.

`CN1CCC(Nc2nc(Nc3ccc(Oc4ccccc4)cc3)c3c(=O)[nH]cc(Br)c3n2)CC1` was tested, and the Potency (HaCat) was 4.11 µM (active), the Potency (KB-3-1) was 5.8 µM (active) and the Potency (C33A) was “inactive”. For the same compound, the Potency (Hek293T) was “inactive”, the Potency (JEG-3) was “inactive” and the Potency (OV90) was “inactive”.

`CC1=C(C(=O)OCc2ccccc2)C(c2ccc(-c3ccccc3)cc2)NC(=O)N1CCCCCC(=O)O` (stereo not given) was tested, and the max response (HaCat) was -18.2%, the outcome (KB-3-1) was “inactive” and the Potency (CASKI) was “inactive”. For the same compound, the Potency (Es-2) was “inactive”, the Potency (HeLa) was “inactive” and the Potency (Hek293T) was “inactive”. For the same compound, the Potency (JEG-3) was “inactive” and the Potency (OV90) was “inactive”.

`Cn1nnc(-c2ccc(-c3ccc(N4C[C@H](COP(=O)(O)O)OC4=O)cc3F)cn2)n1` was tested, and the max response (HaCat) was 0.171%, the max response (KB-3-1) was -33% and the Potency (CAOV3) was “inactive”. For the same compound, the Potency (CASKI) was 12.6 µM (active) and the Potency (OV90) was 20 µM (active).

— PubChem BioAssay (NCATS)
